Hit rate of the full screen: of about 5,500 compounds, about 2,000 (36%) were called active. Inconclusive results (about 18%) are left out. No stated cut-off is given here; in the data, active means normalized growth mostly below about 0.91 (no sharp cut-off); inconclusive means no clear call, values can overlap the other calls; inactive means mostly above about 0.92. Some of the results follow.
Assay: chemical genetic growth profiling, strain panel (AID 1159580);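 further: tested at 20 µM; growth read once vehicle control cultures reached saturation at 30 °C; 1 = growth at the plate median or of vehicle wells; lower values mean less growth of the strain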
Details: S. cerevisiae deletion strains, growth OD

Measured: normalized growth

COc1ccc(-c2cc(=O)c3cc(OC)ccc3o2)cc1
inactive: locus YJL187C, strain SWE1, active compounds read low 0.948 | locus YJR043C, strain POL32, active compounds read low 0.966 | locus YJR066W, strain TOR1, active compounds read low 0.893 | locus YKL009W, strain mrt4, active compounds read low 0.925 | locus YKL068W, active compounds read low 1 | locus YKL085W, strain MDH1 (second series), active compounds read low 0.997 | locus YKL085W, strain MDH1, active compounds read low 0.997 | locus YKL160W, strain elf1, active compounds read low 0.939 | locus YKL190W, strain CNB1, active compounds read low 1 | locus YKR001C, strain vps1, active compounds read low 0.93 | locus YKR026C, strain gcn3, active compounds read low 0.942 | locus YKR091W, strain srl3, active compounds read low 0.96 | locus YLL001W, strain dnm1, active compounds read low 0.931 | locus YLL041C, strain sdh2, active compounds read low 0.96 | locus YLR027C, strain aat2, active compounds read low 0.925 | locus YLR039C, strain RIC1, active compounds read low 1.01 | locus YLR058C, strain SHM2, active compounds read low 0.99 | locus YLR102C, strain apc9, active compounds read low 0.975 | locus YLR113W, strain HOG1, active compounds read low 0.981 | locus YLR221C, strain rsa3, active compounds read low 0.947 | locus YLR258W, strain gsy2, active compounds read low 0.934 | locus YLR262C, strain YPT6 (second series), active compounds read low 0.902 | locus YLR262C, strain YPT6, active compounds read low 1.06 | locus YLR268W, strain sec22, active compounds read low 0.965 | locus YLR330W, strain CHS5, active compounds read low 0.925 | locus YLR342W, strain FKS1 (second series), active compounds read low 0.975 | locus YLR342W, strain FKS1, active compounds read low 0.94 | locus YLR357W, strain rsc2, active compounds read low 0.88 | locus YLR370C, strain arc18, active compounds read low 0.941 | locus YLR371W, strain rom2, active compounds read low 0.965 | locus YLR384C, strain iki3, active compounds read low 0.944 | locus YLR418C, strain cdc73, active compounds read low 0.943 | locus YML016C, strain PPZ1, active compounds read low 0.991 | locus YML032C, strain rad52, active compounds read low 0.997 | locus YML120C, strain ndi1, active compounds read low 0.946 | locus YML124C, strain tub3, active compounds read low 1.01 | locus YMR058W, strain fet3, active compounds read low 0.928 | locus YMR078C, strain ctf18, active compounds read low 0.982 | locus YMR125W, strain sto1, active compounds read low 0.927 | locus YMR129W, active compounds read low 0.949 | locus YMR205C, strain PFK2, active compounds read low 0.898 | locus YMR223W, strain ubp8, active compounds read low 1.02 | locus YMR231W, strain pep5, active compounds read low 0.974 | locus YMR307W, strain GAS1, active compounds read low 1.06 | locus YNL067W, strain RPL9B, active compounds read low 0.99 | locus YNL183C, strain NPR1, active compounds read low 0.885 | locus YNL209W, strain ssb2, active compounds read low 0.956 | locus YNL233W, strain BNI4, active compounds read low 0.914 | locus YNL248C, strain rpa49, active compounds read low 0.95 | locus YNL250W, strain rad50, active compounds read low 0.957 | locus YNL271C, strain bni1, active compounds read low 1.02 | locus YNL298W, strain CLA4, active compounds read low 0.995 | locus YNL307C, strain MCK1, active compounds read low 0.987 | locus YNL322C, strain KRE1 (second series), active compounds read low 0.948 | locus YNL322C, strain KRE1, active compounds read low 1 | locus YNR049C, strain mso1, active compounds read low 0.937 | locus YNR052C, strain pop2, active compounds read low 1.02 | locus YOL012C, strain htz1 1.07 | locus YOL147C, strain pex11, active compounds read low 0.997 | locus YOR001W, strain rrp6, active compounds read low 0.95 | locus YOR061W, strain CKA2, active compounds read low 1.01 | locus YOR069W, strain VPS5, active compounds read low 0.99 | locus YOR070C, strain gyp1, active compounds read low 0.941 | locus YOR080W, strain dia2, active compounds read low 0.961 | locus YOR083W, strain WHI5, active compounds read low 0.954 | locus YOR106W, strain vam3, active compounds read low 0.905 | locus YOR136W, strain idh2, active compounds read low 0.988 | locus YOR144C, strain elg1, active compounds read low 0.997 | locus YOR184W, strain ser1, active compounds read low 0.979 | locus YOR231W, strain MKK1, active compounds read low 0.952 | locus YOR265W, strain rbl2, active compounds read low 0.949 | locus YOR316C, strain cot1, active compounds read low 0.996 | locus YPL051W, strain arl3, active compounds read low 0.945 | locus YPL055C, strain LGE1, active compounds read low 0.934 | locus YPL078C, strain atp4, active compounds read low 0.922 | locus YPL106C, strain sse1, active compounds read low 0.873 | locus YPL240C, strain hsp82, active compounds read low 0.972 | locus YPL241C, strain CIN2, active compounds read low 0.997 | locus YPL256C, strain CLN2, active compounds read low 0.962 | locus YPR119W, strain clb2, active compounds read low 1 | locus YPR141C, strain kar3, active compounds read low 1.02 | locus YPR163C, strain tif3, active compounds read low 1 | locus YPR167C, strain met16, active compounds read low 1.02 | strain wtn01, active compounds read low 0.944
active: locus YLL026W, active compounds read low 0.926 | locus YLR320W, strain mms22, active compounds read low 0.869 | locus YNL071W, strain lat1, active compounds read low 0.831 | locus YOR270C, strain vph1, active compounds read low 0.676 | locus YOR290C, strain snf2, active compounds read low 0.849
